Screens from PubChem BioAssay.
FBW7 act – FBW7 E3 ligase activators, primary screen, biochemical, AlphaScreen, human; F-box/WD repeat-containing protein 7 (Homo sapiens), Q969H0; AlphaScreen FBW7–phospho-cyclin E peptide binding, activator screen; normalized activity (activation), % at 26.1 µM; 650,000 tested, 0.13% active; AID 1259310, 2017; in the data active = normalized activity above about 1.9%;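 also: purified mutant Fbw7 with reduced substrate affinity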
GPR151 activ – activators of human GPR151, primary screen, cell-based, PathHunter beta-arrestin, luminescence; activation, % at 11.2 µM; 650,000 tested, 1% active; AID 1508602, 2020; PathHunter beta-arrestin GPR151 cells; in the data active = activation above about 4.9%;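 also: 0% = median of compound wells and 100% = cells with positive control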
MITF primary – MITF inhibitors, primary screen, biochemical, AlphaScreen, human; Microphthalmia-associated transcription factor (Homo sapiens), O75030; AID 1259374, 2018; 650,000 tested, 0.91% active; inhibition, % at 2.6 µM; AlphaScreen MITF homodimerization, bead proximity signal; in the data active = inhibition above about 50%;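 also: 0% = vehicle wells with protein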
Target sequence (O75030 whole entry, looked up): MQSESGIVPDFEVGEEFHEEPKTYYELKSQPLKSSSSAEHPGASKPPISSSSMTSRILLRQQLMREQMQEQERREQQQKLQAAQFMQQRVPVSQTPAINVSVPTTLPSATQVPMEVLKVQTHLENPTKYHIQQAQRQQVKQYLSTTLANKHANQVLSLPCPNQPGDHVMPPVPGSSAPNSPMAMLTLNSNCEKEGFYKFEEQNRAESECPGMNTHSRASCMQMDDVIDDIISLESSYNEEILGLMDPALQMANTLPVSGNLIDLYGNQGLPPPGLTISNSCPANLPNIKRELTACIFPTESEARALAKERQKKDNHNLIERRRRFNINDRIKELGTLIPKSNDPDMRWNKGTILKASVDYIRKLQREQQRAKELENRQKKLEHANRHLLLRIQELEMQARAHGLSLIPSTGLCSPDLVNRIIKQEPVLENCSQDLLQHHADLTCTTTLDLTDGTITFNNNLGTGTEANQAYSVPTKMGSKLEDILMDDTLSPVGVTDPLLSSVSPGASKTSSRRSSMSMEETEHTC
TEAD-YAP inh – TEAD-YAP interaction inhibition, primary screen, TEAD-YAP interaction inhibitor project, luminescence, HEK-TIYL cells; TEAD-Gal4/YAP UAS-luciferase luminescence; inhibition, % at 9.12 µM; 640,000 tested, 1.4% active; in the data active = inhibition above about 32%;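 also: 0% = median of test compound wells and 100% = reference inhibitor wells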
Active calls of the source: *. Sampled rows, rich in hits. Any-hit rate of the full collection: about 3.5%.

SMILES	FBW7 act	GPR151 activ	MITF primary	TEAD-YAP inh
CCN(CC)S(=O)(=O)c1cccc(C(=O)Nc2ccc(O)cc2)c1	0	-2	5	48*
c1ccc(-c2ccccc2OCCOCCN2CCCC2)cc1	0	0	21	-1
CCOc1ccc(NC(=O)C2CCN(C(=O)c3ccc(Br)cc3)CC2)cc1	0	0	0	-11
CCn1nc(C)cc1C(=O)Nc1nc(-c2ccc(C(C)C)cc2)cs1	0	2	7	38*
COc1ccc(CCNc2nc(SCC(=O)N3CCN(c4ccccc4OC)CC3)nc3ccccc23)cc1OC	1	-1	-1	34*
C=CCn1cc(C(=O)c2cc(F)ccc2OCc2ccc(C#N)cc2)cc(C#N)c1=O	0	-3	2	1
COc1ccc(NC(=O)CCC(=O)OCC(=O)c2ccc(OC)cc2)cc1	0	0	-7	1
CCN(CC)CC(=O)Nc1nc2ccc(OC)cc2s1	0	1	13	-15
Nc1c(C(=O)c2ccc(F)cc2)sc2nc(-c3ccccc3)cc(-c3ccco3)c12	0	2	63*	7
CC(=O)Oc1ccccc1C(=O)Nc1cccc(C(F)(F)F)c1	0	-1	20	65*
COc1ccc(CCNc2cc(N3CCN(C(C)=O)CC3)ccc2[N+](=O)[O-])cc1OC	0	1	-10	46*
CCN(CC)c1cc(-c2ccccc2F)nc(-c2ccccn2)n1	0	1	8	50*
CC(C)NC(=O)c1ccc(COCC(F)(F)F)cc1	0	0	15	6
Cc1cccc(NS(=O)(=O)c2ccc(NC(=O)c3ccc([N+](=O)[O-])cc3)cc2)c1	0	3	-7	35*
N#CC1=C(SCC(=O)Nc2cc(Cl)cc(Cl)c2)NC(=O)CC1c1cccs1 (centres undefined)	0	-1	-7	43*
CC(=O)c1ccc(-c2ccc(/C=C3/SC(=S)NC3=O)o2)cc1	-1	-1	74*	-7
Cc1cc(NC(=O)c2ccccc2)ccc1O	0	-5	4	73*
COc1cn(-c2ccc(F)cc2)nc1C(=O)Nc1ccccc1SC	0	1	6	32*
COc1ccc(N=C(NN)c2ccc3ccccc3n2)cc1	0	1	3	91*
CN(C)c1ccc(C(=O)Nc2ccccc2F)cc1	0	-9	-4	74*
Oc1c(C(Nc2cccnc2)c2cccs2)ccc2cccnc12 (centres undefined)	0	1	3	27
Nc1c(Br)cc(C(=O)OCC(=O)c2ccccc2)cc1Br	0	0	-8	-9
COc1cc(Nc2nc(NC3CCC(O)CC3)nc3c2ncn3Cc2ccc(C(F)(F)F)cc2)cc(OC)c1OC (centres undefined)	0	1	7	47*
COC(=O)c1ccc(C2Oc3c(OC)cccc3C3CC(c4cccc(OC)c4)=NN32)cc1 (centres undefined)	0	-3	19	63*
CCOc1ccc(S(=O)(=O)Nc2cccc(N3CCCC3=O)c2)cc1	0	0	-10	4
SMILES	FBW7 act	GPR151 activ	MITF primary	TEAD-YAP inh
CC(C)(C)c1ccc(C2CC2C(=O)N/N=C\c2ccc[nH]2)cc1 (centres undefined)	0	0	5	91*
Oc1c(C(c2cccnc2)N2CCCC2)ccc2cccnc12 (centres undefined)	0	0	65*	9
Cc1ccc(CC(=O)OC(C)C(N)=O)cc1C (centres undefined)	0	1	-15	-11
CCCN1CCN(C(=O)Cn2ncc3c(C)n(Cc4ccc(F)cc4)c(C)c3c2=O)CC1	0	-1	6	-7
O=C(/C=C/c1ccc(F)cc1)Nc1ccc([N+](=O)[O-])cc1Br	0	1	-8	-4
COc1ccc(-c2nc(NCCc3ccc(O)cc3)c3[nH]cnc3n2)cc1	0	1	2	59*
COc1ccc(N(C(=O)Cc2cccs2)C(C(=O)NC2CCCC2)c2ccncc2)cc1 (centres undefined)	0	1	-1	-28
O=C(O)C1CCN(Cc2ccccn2)CC1	0	1	-5	0
CN(C)c1ccc(-c2nc3cc(N)ccc3o2)cc1	1	-8	13	79*
Cc1ccccc1C=Nc1ccccc1C(N)=O	0	0	-14	49*
COc1ccc2c(c1OC)C(=O)N(c1nc(-c3ccccc3)cs1)C2=O	0	1	0	-5
Cn1c2ccccc2n2c(=O)n(Cc3ccccn3)nc12	1	1	15	-10
CN1C(=O)C(C)(C)COc2cc(NC(=O)CCc3ccccc3)ccc21	0	0	10	5
CC(C)N(C)Cc1nnnn1CC(=O)NCCCn1ncc2ccccc21	0	-2	8	1
O=C(c1cc([N+](=O)[O-])cc([N+](=O)[O-])c1)n1cnc2ccccc21	1	-1	21	-7
Cc1cc(N2CCOCC2)nc2ccc(NC(=O)c3ccncc3)cc12	0	0	6	49*
NC(=O)c1cnn(-c2ccnc(NC(=O)Cc3ccc4c(c3)OCO4)c2)c1	0	-2	17	45*
O=C(CNC1CCCC1)Nc1ccc(C(=O)N2CCCCC2)cc1	0	-1	46	2
COc1ccc(N2CCN(CC(=O)N3c4ccccc4CC3C)CC2)cc1 (centres undefined)	1	1	65*	5
CCCNc1ccnc2c(-c3ccsc3)cnn12	0	-1	17	54*
COc1ccccc1NC(=O)CC(NCCCN1CCOCC1)C(=O)O (centres undefined)	1	-1	14	-9
O=C(Nc1cccc(Cl)c1N1CCN(CCc2ccccc2)CC1)c1ccc(Br)o1	0	23*	0	-4
Cc1ccc(C)c(C(=O)COC(=O)c2cccc(NC(=O)Cc3ccccc3)c2)c1	0	0	1	42*
COc1ccc(-c2nnnn2-c2cc(C)ccn2)cc1[N+](=O)[O-]	0	1	-2	5
Cc1ccc([N+](=O)[O-])c(OCCCN2CCN(Cc3ccccc3)CC2)c1	0	1	44	-6
SMILES	FBW7 act	GPR151 activ	MITF primary	TEAD-YAP inh
CC(=O)c1c(C)[nH]c(C(=O)OCc2csc(-c3ccccc3)n2)c1C	0	0	4	32*
CCNC(=O)c1ccc(-c2ccccc2)cc1	0	-1	1	-33
c1ccc(-c2cc(-c3ccccc3)[n+](CCc3c[nH]c4ccccc34)c(-c3ccccc3)c2)cc1	0	2	10	70*
CC(=O)Nc1ccc(NC(=O)CN2CCN(C)CC2)cc1	1	-1	2	-24
COc1ccc(/C=N/n2ncnc2SC)cc1OC	0	-2	-6	-25
COc1ccc(/C=C/C(=O)Nc2ccccn2)cc1	0	-10	6	47*
